Source: PubChem BioAssay (Tox21)
Records with an inconclusive call do not appear. The source made the active and inactive calls. Calls come from the whole dose curve; as a rule, active = well fitted curve in the direction sought with a large enough effect in the repeat runs; inconclusive = weak or mixed curves; inactive = no such curve, though single readings can be large; an effect the other way counts as inactive or inconclusive.

What was measured:
[1] = qHTS RealTime-Glo MT Cell Viability Assay in HepG2 cells - 8 hour (AID 1224873); note: nearly all actives have a fitted effect of over 55% in size
Method in brief: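 Real-time viability: cells seeded at 600 per well together with NanoLuc and cell-permeant prosubstrate, compounds added after 5 h incubation. Luminescence tracked at 0, 8, 16, 24, 32 and 40 h of exposure.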

[2] = qHTS RealTime-Glo MT Cell Viability Assay in HEK293 cells - 40 hour (AID 1224874); details: RealTime-Glo luminescence; max response: stronger effect = lower value; note: nearly all actives have a fitted effect of over 50% in size; note: potency is the fitted concentration of half-maximal effect
Method in brief: (§1)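 Luminescence readout at each listed time point; HEK293, 600 cells/well, RealTime-Glo MT reagent added with cells; compounds pinned (23 nL in DMSO) after 5 h at 37 C; continuous culture at 37 C.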

[3] = A CellTox Green Cytotoxicity Assay to monitor cytotoxicity in HEK293 cells - 24 hour (AID 1224875); note: series mostly up to about 77 µM; nearly all actives have a fitted effect of over 45% in size
Method in brief: (§2)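 Read-out: fluorescence of a cell-impermeant cyanine dye staining DNA of dead cells, proportional to cytotoxicity. HEK293, 600 cells/well with reagent, compound (23 nL DMSO) added after 5 h; reads at 0, 8, 16, 24, 32, 40 h.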

[4] = A CellTox Green Cytotoxicity Assay to monitor cytotoxicity in HepG2 cells - 16 hour (AID 1224876); note: nearly all actives have a fitted effect of over 45% in size
Method in brief: (§3)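 HepG2, 600 cells/well premixed w/ CellTox Green; 5 h settle, 37 C/5% CO2; pintool cpd add (DMSO); 37 C, 40 h; fluorescence read at 0, 8, 16, 24, 32, 40 h.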

[5] = qHTS RealTime-Glo MT Cell Viability Assay in HepG2 cells - 32 hour (AID 1224877); note: nearly all actives have a fitted effect of over 55% in size
Method in brief: (§4)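 Luminescence read-out: viable HepG2 cells reduce a prosubstrate to a NanoLuc substrate, giving a signal proportional to live cell number. Reads taken at 0, 8, 16, 24, 32 and 40 h of compound exposure at 37 C.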

[6] = A CellTox Green Cytotoxicity Assay to monitor cytotoxicity in HepG2 cells - 24 hour (AID 1224878); note: nearly all actives have a fitted effect of over 45% in size
Method in brief: as §3

[7] = A CellTox Green Cytotoxicity Assay to monitor cytotoxicity in HepG2 cells - 40 hour (AID 1224879); note: nearly all actives have a fitted effect of over 40% in size
Method in brief: as §3

[8] = qHTS RealTime-Glo MT Cell Viability Assay in HEK293 cells - 0 hour (AID 1224880); note: top concentration of the series differs between compounds; nearly all actives have a fitted effect of over 45% in size
Method in brief: as §1

[9] = A CellTox Green Cytotoxicity Assay to monitor cytotoxicity in HEK293 cells - 32 hour (AID 1224881); note: nearly all actives have a fitted effect of over 40% in size
Method in brief: as §2

[10] = A CellTox Green Cytotoxicity Assay to monitor cytotoxicity in HepG2 cells - 0 hour (AID 1224882); note: nearly all actives have a fitted effect of over 35% in size
Method in brief: as §3

[11] = A CellTox Green Cytotoxicity Assay to monitor cytotoxicity in HepG2 cells - 32 hour (AID 1224883); note: nearly all actives have a fitted effect of over 50% in size
Method in brief: as §3

[12] = A CellTox Green Cytotoxicity Assay to monitor cytotoxicity in HEK293 cells - 8 hour (AID 1224884); note: nearly all actives have a fitted effect of over 35% in size
Method in brief: as §2

[13] = qHTS RealTime-Glo MT Cell Viability Assay in HepG2 cells - 16 hour (AID 1224885); note: nearly all actives have a fitted effect of over 50% in size
Method in brief: as §4

[14] = qHTS RealTime-Glo MT Cell Viability Assay in HEK293 cells - 24 hour (AID 1224886); note: top concentration of the series differs between compounds; nearly all actives have a fitted effect of over 50% in size
Method in brief: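 Nonlytic real-time viability readout: viable cells convert prosubstrate to NanoLuc substrate, giving luminescence proportional to live cell number. HEK293, 600 cells/well, compound added after 5 h, continuous culture at 37 C.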

[15] = qHTS RealTime-Glo MT Cell Viability Assay in HEK293 cells - 8 hour (AID 1224887); note: nearly all actives have a fitted effect of over 50% in size; note: potency is the fitted concentration of half-maximal effect
Method in brief: as §1

[16] = A CellTox Green Cytotoxicity Assay to monitor cytotoxicity in HEK293 cells - 16 hour (AID 1224888); note: nearly all actives have a fitted effect of over 35% in size
Method in brief: as §2

[17] = A CellTox Green Cytotoxicity Assay to monitor cytotoxicity in HepG2 cells - 8 hour (AID 1224890); note: nearly all actives have a fitted effect of over 45% in size
Method in brief: as §3

[18] = qHTS assay to identify small molecule antagonists of the estrogen receptor alpha (ER-alpha) signaling pathway using the BG1 cell line in the presence of 0.1 nM 17-beta-estradiol - cell viability counter screen (AID 1259241); note: nearly all actives have a fitted effect of over 40% in size
Method in brief: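 Measures cytotoxicity alongside the ER-alpha antagonist readout: VM7Luc4E2 cells, charcoal-stripped serum, 0.1 nM 17beta-estradiol final, 22 hr compound incubation at 37C, CellTiter-Fluor fluorescence.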

[19] = qHTS assay to identify small molecule antagonists of the androgen receptor (AR) signaling pathway using the MDA cell line in the presence of 0.5 nM R1881 - cell viability counter screen (AID 1259242); note: nearly all actives have a fitted effect of over 45% in size
Method in brief: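 Live-cell protease fluorescence, CellTiter-Fluor, 30 min at 37C. Cells: MDA-kb2, 3,000/well, preincubated 5 hr. Compounds plus 0.5 nM R1881 final, 16 hr, 37C, 0% CO2.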

[20] = qHTS RealTime-Glo MT Cell Viability Assay in HepG2 cells - 0 hour (AID 1224889); note: nearly all actives have a fitted effect of over 50% in size
Method in brief: as §4
% is set by controls: 0 for no effect and ±100 for the full control effect.

CC1=CCC(=C(C)C)CC1
inactive: Potency [1] | max response [2] -2.74% | Potency [3] | Potency [4] | Potency [5] | Potency [6] | Potency [7] | Potency [8] | Potency [9] | Potency [10] | Potency [11] | Potency [12] | Potency [13] | Potency [14] | Potency [15] | Potency [16] | Potency [17] | Potency [18] | Potency [19]

CCN1C(=O)c2ccccc2C1Nc1ccc(OCCN2CCCCC2)cc1 (centres undefined)
inactive: Potency [1] | Potency [3] | Potency [4] | Potency [5] | Potency [6] | Potency [7] | Potency [8] | Potency [9] | Potency [10] | Potency [11] | Potency [12] | Potency [16] | Potency [20] | Potency [17] | Potency [18]
active: Potency [2] 4.77 µM | Potency [15] 3.79 µM

CCCCOC(=O)CO
inactive: Potency [1] | max response [2] -0.491% | Potency [3] | Potency [4] | Potency [5] | Potency [6] | Potency [7] | Potency [8] | Potency [9] | Potency [10] | Potency [11] | Potency [12] | Potency [15] | Potency [16] | Potency [20] | Potency [17] | Potency [18] | Potency [19]

COC(C)=O
inactive: Potency [1] | max response [2] -13.9% | Potency [3] | Potency [4] | Potency [5] | Potency [6] | Potency [7] | Potency [8] | Potency [9] | Potency [10] | Potency [11] | Potency [13] | Potency [14] | Potency [15] | Potency [16] | Potency [20] | Potency [18] | Potency [19]

O=[N+]([O-])c1cccc(C(F)(F)F)c1
inactive: Potency [1] | max response [2] 7.87% | Potency [3] | Potency [4] | Potency [5] | Potency [6] | Potency [7] | Potency [8] | Potency [9] | Potency [10] | Potency [11] | Potency [12] | Potency [13] | Potency [14] | Potency [15] | Potency [16] | Potency [20] | Potency [18] | Potency [19]

CC(C)NC[C@@H](O)COc1ccc(CC(N)=O)cc1
inactive: Potency [1] | max response [2] -0.295% | Potency [3] | Potency [4] | Potency [5] | Potency [6] | Potency [7] | Potency [8] | Potency [9] | Potency [10] | Potency [11] | Potency [12] | Potency [13] | Potency [14] | Potency [15] | Potency [16] | Potency [20] | Potency [17] | Potency [18]

CCCCC(CC)COC(=O)CCCCC(=O)OCc1ccccc1 (centres undefined)
inactive: Potency [1] | max response [2] -2.79% | Potency [3] | Potency [4] | Potency [5] | Potency [6] | Potency [7] | Potency [8] | Potency [9] | Potency [10] | Potency [11] | Potency [12] | Potency [13] | Potency [14] | Potency [15] | Potency [16] | Potency [20] | Potency [18] | Potency [19]
